Results on 21 sequences are retold here after the supplement of paper PMC10681739.

In one experiment the target is T1, ETS1 (UniProt P14921).
T1 sequence: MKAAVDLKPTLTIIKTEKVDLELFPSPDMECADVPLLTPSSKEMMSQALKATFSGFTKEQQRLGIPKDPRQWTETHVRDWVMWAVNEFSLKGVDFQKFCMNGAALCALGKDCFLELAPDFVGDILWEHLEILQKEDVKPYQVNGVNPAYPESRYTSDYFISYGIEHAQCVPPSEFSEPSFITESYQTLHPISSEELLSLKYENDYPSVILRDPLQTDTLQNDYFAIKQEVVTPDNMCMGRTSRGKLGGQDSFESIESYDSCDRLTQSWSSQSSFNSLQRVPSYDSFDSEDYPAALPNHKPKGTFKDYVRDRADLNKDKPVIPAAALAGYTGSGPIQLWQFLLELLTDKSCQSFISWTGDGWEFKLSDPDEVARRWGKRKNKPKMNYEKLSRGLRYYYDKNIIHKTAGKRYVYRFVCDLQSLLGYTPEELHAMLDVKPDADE
In words: ETS1 binding intensity (PBM fluorescence), ETS1 alone (arbitrary fluorescence units); higher = stronger binding. As to conditions: ETS1 concentration 1 nM; RUNX1 concentration 0 nM.

Experiment [1] deals with RUNX1 (UniProt Q01196). Nature of the experiment: RUNX1 binding intensity (PBM fluorescence), RUNX1 alone (arbitrary fluorescence units); higher = stronger binding. As to conditions: RUNX1 concentration 2 nM; ETS1 concentration 0 nM. As for the experimental part: (§1)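 Cooperative gcPBM on 36-bp genomic probes with neighbouring ETS1 and RUNX1 sites. Recombinant human RUNX1 (2 nM) was incubated alone or with ETS1 (25 nM) and detected with anti-RUNX1 antibody plus Alexa488 secondary. Values are medians over 4 replicate spots; the RUNX1+ETS1 data were normalised to the RUNX1-only data. The probes sit in constant array flanks that are not printed.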

The target in experiment [2] is RUNX1 (UniProt Q01196). In words: RUNX1 binding intensity (PBM fluorescence) in presence of ETS1, normalised to RUNX1-only experiment (arbitrary fluorescence units); higher = stronger binding. As to conditions: RUNX1 concentration 2 nM; ETS1 concentration 25 nM. As for the experimental part:
as §1
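For RUNX1 binding intensity (PBM fluorescence) in presence of ETS1, normalised to RUNX1-only experiment in this document: Full-length recombinant human ETS1 or RUNX1 bound to double-stranded 36-bp genomic probes on microarrays, detected by protein-specific primary antibody and Alexa488 secondary, spot fluorescence as median of four replicate spots.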
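For RUNX1 binding intensity (PBM fluorescence), RUNX1 alone in this document: Full-length recombinant human RUNX1 bound to double-stranded 36-bp genomic probes on a high-density microarray, scored as Alexa488 fluorescence per spot via anti-RUNX1 antibody, median of four replicate spots.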

RUNX1, sequence (Q01196 whole entry): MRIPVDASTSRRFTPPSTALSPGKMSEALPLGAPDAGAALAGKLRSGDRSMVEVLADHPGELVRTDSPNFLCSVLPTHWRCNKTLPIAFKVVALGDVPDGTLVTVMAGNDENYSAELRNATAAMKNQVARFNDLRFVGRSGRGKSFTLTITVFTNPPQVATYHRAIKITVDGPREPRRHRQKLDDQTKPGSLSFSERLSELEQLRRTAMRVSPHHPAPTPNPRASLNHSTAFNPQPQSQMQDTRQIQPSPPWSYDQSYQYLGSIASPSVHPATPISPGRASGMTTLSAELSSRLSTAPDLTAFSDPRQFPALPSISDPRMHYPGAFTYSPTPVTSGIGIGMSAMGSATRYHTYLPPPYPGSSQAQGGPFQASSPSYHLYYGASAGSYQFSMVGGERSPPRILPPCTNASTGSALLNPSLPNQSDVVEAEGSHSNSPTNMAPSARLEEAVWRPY

As to TTCAACAGGATGTGGGAACTTGACTCTCGCCGCAAA, the ETS1 binding intensity with ETS1 stood at 3560. Also, the values for the RUNX1 binding intensity with RUNX1 [1] and in the experiment with RUNX1 [2] were 737 and 3720, respectively.

On to CAACCCGGAAGCACTAACGGAGAAACCGCAACTCGG, for which, in the experiment with ETS1, the ETS1 binding intensity came out at 729. For the same sequence, the results for the RUNX1 binding intensity in the experiment with RUNX1 [1] and in the experiment with RUNX1 [2] were 3460 and 12700, respectively.

In the experiment with ETS1, CCCATTTCCTGCTCTCCAGAGTTAACCACTGAAGTC displayed an ETS1 binding intensity of 815. Further, the RUNX1 binding intensity with RUNX1 [1] amounted to 1440; with RUNX1 [2], 3490.

Regarding TGAAGTACTAGTCAAGGATGTGGTTTTACATAGCAG, the ETS1 binding intensity in the experiment with ETS1 was determined as 586. Also, the RUNX1 binding intensity with RUNX1 [1] amounted to 923; with RUNX1 [2] it was 1340.

In the experiment with ETS1, CACTTCCTGTCAAAGCCAGTTCCTTAACCGCTTAGG came in with an ETS1 binding intensity of 1610. Further, the RUNX1 binding intensity in the experiment with RUNX1 [1] stood at 948; in the experiment with RUNX1 [2], 2930.

TGAGCACAGTATTTCCTGTGGTTTCTATTGCATTTC came in with an ETS1 binding intensity with ETS1 of 1010. For the same sequence, the RUNX1 binding intensity with RUNX1 [1] is 1090; with RUNX1 [2], 3540.

In the experiment with ETS1, CAGGTTGTTGAGGATGTGGAGAAACCGCAACCTCGT displayed an ETS1 binding intensity of 581. Besides, the RUNX1 binding intensity with RUNX1 [1] was found to be 3670; in the experiment with RUNX1 [2], 6690.

Sequence AGTTGGTTCCTTCCGGTGGGTTTGTGGGTTTGGGGT displayed an ETS1 binding intensity with ETS1 of 1420. Further, the figures for the RUNX1 binding intensity with RUNX1 [1] and with RUNX1 [2] were 870 and 2390, respectively.

On to ACAAAGAAACCTACATCCTAAGCCACAGAATACAGC, for which, in the experiment with ETS1, the ETS1 binding intensity was 545. The RUNX1 binding intensity in the experiment with RUNX1 [1] is 930; with RUNX1 [2], 881.

With CCATCCAGGAAGCTTATGGTGCAACCGCAGTGTGCC, in the experiment with ETS1, the ETS1 binding intensity worked out at 483. For the same sequence, the RUNX1 binding intensity amounted to 943 in the experiment with RUNX1 [1] and 1620 with RUNX1 [2].

In the experiment with ETS1, GGAGGCGGAAGTGGAGGTTGTTGTGGCTCCGAGGGC gave an ETS1 binding intensity of 1940. In addition, the RUNX1 binding intensity in the experiment with RUNX1 [1] was 727; with RUNX1 [2], 1100.

Turning to TGAGGGGCTCGCCGGGAAATGTGGTTTAGCGGCCCT, the ETS1 binding intensity in the experiment with ETS1 is 564. Also, the RUNX1 binding intensity with RUNX1 [1] was 832; with RUNX1 [2], 2000.

Turning to GCGCAAAGCCGGAAGGAGGGGTTTGCGGCTGGGGAG, the ETS1 binding intensity with ETS1 is 1730. Moreover, the RUNX1 binding intensity with RUNX1 [1] was 769; in the experiment with RUNX1 [2] it was 1360.

In the experiment with ETS1, GGTCAGGTGGGCGTTTCCTGTGGGCGTCTCCAACTC returned an ETS1 binding intensity of 1240. The RUNX1 binding intensity with RUNX1 [1] was 770; with RUNX1 [2], 1240.

As for TGCTTCCCTTCCGTTCCGACAGCGAAAACCGCTGCC, the ETS1 binding intensity in the experiment with ETS1 stood at 532. Further, the RUNX1 binding intensity is 998 in the experiment with RUNX1 [1] and 2030 with RUNX1 [2].

With TTGGAGGCGGAAACAGGCACCGAAAGCGGTGGAAGT, the ETS1 binding intensity in the experiment with ETS1 is 2150. In addition, the RUNX1 binding intensity was determined as 717 with RUNX1 [1] and 854 with RUNX1 [2].

Regarding CACCCCCCCAGTGCAGGAAGTGGTTTTCGAGGGCAG, in the experiment with ETS1, the ETS1 binding intensity stood at 4490. Moreover, the RUNX1 binding intensity with RUNX1 [1] came out at 908; with RUNX1 [2], 1790.

The sequence CCCACTGATAAGACAGGATGTGGTAAAGAAGCCAGC yielded an ETS1 binding intensity in the experiment with ETS1 of 5700. Also, the RUNX1 binding intensity with RUNX1 [1] was determined as 776; with RUNX1 [2], 6790.

For CAAGGCACCAACGGATGTGGTATCTGGTGAGGGCTT, the ETS1 binding intensity with ETS1 turned out to be 2150. Moreover, the results for the RUNX1 binding intensity with RUNX1 [1] and with RUNX1 [2] were 846 and 2430, respectively.

The sequence CTCAGGAATGCGGAAGTGCTCTGTGGGCACCCACCA had an ETS1 binding intensity with ETS1 of 2970. The RUNX1 binding intensity in the experiment with RUNX1 [1] came to 707; with RUNX1 [2], 1560.

For the sequence CGTGTGGGAGGCCGGAAGTTGCGGCTTCATTACTCG, in the experiment with ETS1, the ETS1 binding intensity stood at 20400. Also, the values for the RUNX1 binding intensity with RUNX1 [1] and with RUNX1 [2] were 845 and 2710, respectively.
